Laboratory results reported in ChEMBL document CHEMBL4513148, “CO-ADD screening of Stellenbosch University (South Africa) compounds”.
Measured potencies and affinities stand elsewhere.

Columns and labels:
Staphylococcus aureus = conditions: Concentration 32 ug.mL-1; ASSAY_TEST Inhibition of Bacterial Growth; detection method Absorption (OD600); MEDIA CAMHB; plate type 384well; NBS; CORNING #3640; time 18 hr
Escherichia coli = conditions: Concentration 32 ug.mL-1; ASSAY_TEST Inhibition of Bacterial Growth; detection method Absorption (OD600); MEDIA CAMHB; plate type 384well; NBS; CORNING #3640; time 18 hr

| Structure (SMILES) | Inhibition (Staphylococcus aureus) [%] | Inhibition (Escherichia coli) [%] |
| --- | --- | --- |
| CCCCCCCNS(=O)(=O)CCNC(=O)[C@H](O)C(C)(C)CO | 15.67 | -4.61 |
| CC(C)(CO)[C@H](O)C(=O)NCCCc1cn(C[C@H]2O[C@@H](n3ccc(N)nc3=O)[C@H](O)[C@@H]2O)nn1 | 12.15 | -9.07 |
| CC(C)(C)C(O)C(=O)NCCC(=O)NCCc1ccccc1 (stereo unspecified) | 10.92 | -6.19 |
| CC(C)(CN)C(O)C(=O)NCCC(=O)NCCc1ccccc1 (stereo unspecified) | 10.68 | -6.66 |
| CC(CC(=O)NCCc1ccccc1)NC(=O)[C@H](O)C(C)(C)CO (stereo partly specified) | 13.65 | -6.39 |
| CC(C)(CO)[C@@H](O)C(=O)N/C=C/C(=O)NCCc1ccccc1 | 31.24 | -5.06 |
| CCCCCCCNC(=O)CCNC(=O)C(O)C(C)(C)C (stereo unspecified) | 18.01 | -4.21 |
| CC(C)(CO)C(O)C(=O)NCCCOP(=O)(O)OCC1OC(n2ccc(N)nc2=O)C(O)C1O (stereo unspecified) | -4.3 | -11.28 |
| CC(C)(COP(=O)(O)O)[C@@H](O)C(=O)NCCC(=O)NCCc1ccccc1 | 15.25 | -8.26 |
| CC(C)(CO)[C@H](O)C(=O)NCc1cn(C[C@H]2O[C@@H](n3ccc(N)nc3=O)[C@H](O)[C@@H]2O)nn1 | 13.05 | -11.94 |
| CCCCCCCNC(=S)CCNC(=O)[C@H](O)C(C)(C)CO | 14.7 | -4.19 |
| CC(C)(CO)[C@H](O)C(=O)NCCC(=O)NCc1cn(C[C@H]2O[C@@H](n3ccc(N)nc3=O)[C@H](O)[C@@H]2O)nn1 | 2.11 | -13.27 |
| CC(C)(CO)[C@@H](O)C(=O)NCCC(=O)NNCc1ccccc1 | 15.8 | -5.42 |
| CC(C)(CO)[C@H](O)C(=O)NCCc1cn(C[C@H]2O[C@@H](n3ccc(N)nc3=O)[C@H](O)[C@@H]2O)nn1 | -0.66 | -7.3 |
| C#CCNC(=O)[C@H](O)C(C)(C)CO | 0.74 | 3.62 |
| CC(C)(CO)[C@@H](O)C(=O)NCCC(=S)NCCc1ccccc1 | 10.96 | -8.24 |
| CC(C)(CO)[C@H](O)C(=O)NCCC(=O)OCc1cn(C[C@H]2O[C@@H](n3ccc(N)nc3=O)[C@H](O)[C@@H]2O)nn1 | 8.97 | -9.8 |
| CCCCCCNNC(=O)CCNC(=O)[C@H](O)C(C)(C)CO | 13.79 | -4.33 |
